Measured values from PubChem BioAssay AID2129 (The Scripps Research Institute Molecular Screening Center, 2009).
The campaign covered roughly 320,000 compounds. About 2,200 (0.69%) were called active.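 The calls were made as follows: active = inhibition above the mean of all tested compounds plus 3 SD, cutoff set per campaign (cut at about 30% in these data); inactive = the rest.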 The sample as a whole holds a higher share of actives than the screen did.

The compounds below were run against Bcl-2-like protein 1 (Homo sapiens) (UniProt Q07817) (assay: Bcl-xL/Bim BH3 interaction blockers – biochemical, fluorescence polarization, HTS, primary screen (AID 2129;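 also: 0% = DMSO wells and 100% = unlabeled Bim-BH3 peptide competitor; inhibitors lower millipolarization by displacing the labeled peptide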)). Settings: GST-Bcl-xL / FITC-Bim BH3 peptide fluorescence polarization; at 10.9 µM; stronger effect = higher value.
Chain of Bcl-2-like protein 1 (Homo sapiens) (Q07817 whole entry, looked up): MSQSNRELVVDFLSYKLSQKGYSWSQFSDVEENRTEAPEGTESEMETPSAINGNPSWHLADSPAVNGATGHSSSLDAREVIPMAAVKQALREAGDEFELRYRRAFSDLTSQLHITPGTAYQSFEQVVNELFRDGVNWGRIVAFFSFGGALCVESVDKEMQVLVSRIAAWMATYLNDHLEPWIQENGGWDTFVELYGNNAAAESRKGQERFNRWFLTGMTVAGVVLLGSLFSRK

inhibition, inactive:
Cc1ccc(C(=O)NC(=S)Nc2ccccc2C)cc1 2.65%
COc1cccc(COc2ccc(N(C)S(=O)(=O)c3ccccc3)cc2)c1 -4.97%
CCN1C(=O)[C@@H]2[C@@H](c3ccc(-c4ccc(OC)cc4)c(OC)c3)N3CCC[C@@]3(C(=O)OC)[C@@H]2C1=O 4.65%
COc1ccc(CNC(=O)C(C)NCc2ccccc2Cl)cc1 (configuration not stated) 2.09%
COc1ccccc1N1CC(C(=O)NCCN2C(=O)S/C(=C\c3cccnc3)C2=O)CC1=O (configuration not stated) 9.93%
CCCn1c(C2CCCN2c2nc(-c3ccc(OC)cc3)cs2)nc2ccccc21 (configuration not stated) 7.05%
Cc1ccc(S(=O)(=O)N(Cc2ccc(Cl)cc2)c2ccccc2C(=O)NCc2cccnc2)cc1 0.59%
CCn1c(SCC(=O)NC2=NCCS2)nnc1C(C)NC(=O)c1ccccc1F (configuration not stated) -1.19%
NC(=O)c1ccc(Nc2ccc3c(c2)CCC3)c([N+](=O)[O-])c1 2.16%
O=C(N/N=C\c1cc(Br)c(Br)o1)C1COc2ccccc2O1 (configuration not stated) 8.03%
COCCNC(=O)C(c1ccc(C)cc1)N(C(=O)CCC(=O)Nc1ccccn1)c1cccc(C)c1 (configuration not stated) 3.67%
COc1ccc(CN2CCCC(N3CCc4ccccc4C3)C2)c(O)c1 (configuration not stated) -3.09%
Cc1cccc(C)c1NC(=O)CN(C)C(=O)CCC(=O)c1ccccc1 7.72%
O=C1COc2ccc(C(=O)CSc3ccc(Br)cc3)cc2N1 1.67%
CCN(CC)CCNc1nc(-c2ccc(OC(F)F)cc2)c(C)s1 4.61%
O=C(COC(=O)c1ccco1)NCc1ccc(Cl)cc1 3.7%
COc1ccc(-n2cnc3cc(NCc4ccco4)ccc32)cc1 6.77%
CC1(C)C=C2[C@H]3CC[C@@H]4[C@@]5(C)CCC(=O)C(C)(C)[C@@H]5CC[C@@]4(C)[C@]3(C)CC[C@@]2(C(=O)O)CC1 5.29%
COc1cccc(NC(=S)N(CCc2c(C)[nH]c3ccccc23)Cc2ccco2)c1 -0.26%
COc1ccccc1NC(=S)N1CCC(NC(=O)C23CC4CC(CC(C4)C2)C3)CC1 2.22%
CC1(C)Cc2c(C#N)c(SCc3nc4ccccc4[nH]3)nc(N3CCOCC3)c2CO1 6.67%
C/C(=N\Nc1ncc(Cl)cc1Cl)c1ccc(S(=O)(=O)NCc2ccco2)cc1 3.34%
O=C1CCC(=O)N1c1ccc(NCCc2ccccc2F)c([N+](=O)[O-])c1 4.81%
CC1=C(C(=O)N(C)C)C(c2ccccc2OC(F)F)NC(=O)N1 (configuration not stated) 3.23%
Cc1ccnc(NC(=O)CNC(=O)c2ccccc2)c1 -1.9%
COc1ccc(CNC(=O)c2cc3c(=O)n4ccccc4nc3n(CC3CCCO3)c2=N)cc1 (configuration not stated) 8.61%
C=CCn1c(SCCOc2ccc(OC)cc2)nnc1C(NC(=O)c1ccc(OC)cc1)C(C)C (configuration not stated) 4.55%
CCOc1ccc(N2C(=O)Nc3ccccc3C2(O)C(=O)NCc2ccco2)cc1 (configuration not stated) 2.5%
Cc1ccc2nc(N3C(=O)C(O)=C(C(=O)c4ccco4)C3c3cccc(O)c3)sc2c1 (configuration not stated) 2.1%
COC(=O)CCCC1=CC2=CC(=O)C(C)(OC(=O)c3cccs3)C(=O)C2=CN1CC1CC1 (configuration not stated) 13.4%
CC1CC(C)CN(S(=O)(=O)c2cccc3nonc23)C1 (configuration not stated) 3.55%
CCOc1ccc(C2=CC(c3ccccc3)n3ncnc3N2)cc1 (configuration not stated) 14.6%
CC(=O)c1cnn(-c2cc(Oc3ccc(F)cc3)ncn2)c1C 2.24%
O=C(c1cc(=O)c2ccccc2o1)N1CCN(c2ccccc2)CC1 -0.91%
CC(C)(C)C1CCc2c(sc3nc(SCC(N)=O)nc(N)c23)C1 (configuration not stated) 0.88%
COCCNc1nc2nonc2nc1N(C)Cc1ccc(C)cc1 0.5%
Cc1ccc(SCC(=O)NNC(=O)c2ccc(S(C)(=O)=O)cc2)cc1 1.39%
COc1ccccc1C(=O)Nc1ccccc1C(=O)Nc1ccccc1 -2.98%
COc1ccc(S(=O)(=O)Nc2cc(C)on2)cc1NC(C)=O 3.59%
O=C1N[C@@H](Cc2ccccc2)C(=O)N2[C@H]1C[C@]1(Br)c3ccccc3N(S(=O)(=O)c3ccccc3)[C@H]21 10.4%
O=C(/C(=C/c1cccc(Cl)c1)c1nc2ccccc2[nH]1)c1ccccc1 -0.83%
COc1ccc(C(=O)N(CCN2CCOCC2)CC(=O)NC2CCCC2)cc1OC -2.67%
CCN(c1ccccc1)S(=O)(=O)c1ccc(OCC(=O)N2CCCC2)cc1 3.8%
O=C(NCCc1ccccn1)c1cc(-c2ccc(Cl)cc2)nc2ccccc12 -6.46%
Cc1ccccc1CSCCNC(=O)c1ccc(Cl)c(S(=O)(=O)N2CCOCC2)c1 3%
O=C(CC1N=C2c3ccccc3N=C(SCc3ccccc3Cl)N2C1=O)NCc1ccco1 (configuration not stated) 15%
C=C(C)C(=O)O[C@H]1C/C(C)=C\C(=O)/C=C(\C)[C@H](O)[C@@H]2OC(=O)C(=C)[C@@H]21 3.95%
Cc1c(C(=O)NC(C)C2CC3CCC2C3)cccc1[N+](=O)[O-] (configuration not stated) 0.81%
O=C(NCCc1ccccc1)C1CCN(S(=O)(=O)c2ccc(Br)s2)CC1 2.98%
Cc1ccccc1NC(=O)Cc1nc(COC(=O)c2ccc(C(F)(F)F)cc2)cs1 -1.31%
Cc1noc(C)c1C(=O)NCC1COc2ccccc2O1 (configuration not stated) -7.18%
Oc1ccc(-c2onc3ccc(Cl)cc23)cc1 3.11%
CCCN1CNC(=S)N(CCc2ccccc2)C1 -3.74%
Cc1cc([N+](=O)[O-])ccc1NCc1cccc([N+](=O)[O-])c1 3.28%
CCOC(=O)c1c(C)oc(C)c(C(=O)OCC)c1=O 2.36%
CCn1c(SCc2ccccc2)nc2cc(OC)c(OC)cc2c1=O 3.12%
FC(F)(F)c1cccc(Nc2ncnc3ccccc23)c1 -2.73%
Cc1cc2oc(=O)cc(CN(C)Cc3ccc(OC(F)F)cc3)c2cc1Cl 0.69%
Cc1c(C(=O)NC2CCCCC2)oc2ccccc12 -0.72%
Cc1cccc(Nc2nc(NCCO)nc(N3CCCC3)n2)c1 -0.55%
CCN(CC)S(=O)(=O)c1ccc(N2CCN(C)CC2)c(NC(=O)Nc2ccccc2F)c1 5.12%
O=C(NCc1ccncc1)C1CCCN(S(=O)(=O)c2ccc(Br)cc2)C1 (configuration not stated) 9.21%
CCOc1cc(NC(=S)NCCCOC)c(OCC)cc1NC(=O)c1ccco1 1.13%
C[N+](C)(CCCCCC[N+](C)(C)CCCN1C(=O)c2cccc3cccc(c23)C1=O)CCCN1C(=O)c2cccc3cccc(c23)C1=O 1.22%
CCOc1ccccc1Nc1ccc2nonc2c1[N+](=O)[O-] -3.2%
COc1ccccc1CCNC(=O)c1c(C)nn(CC(C)C)c1Cl 3.1%
COc1cc(C2/C(=C(\O)c3ccc4c(c3)CC(C)O4)C(=O)C(=O)N2Cc2ccco2)ccc1O (configuration not stated) 0.14%
O=C(CSc1nnc(SCc2ccc(Cl)cc2)s1)N/N=C/c1ccccc1Cl -6.66%
COc1ccccc1NC(=O)C[n+]1ccccc1 -1.13%
CC(OC(=O)C1CC(=O)N(Cc2ccccc2)C1)C(=O)Nc1ccccc1[N+](=O)[O-] (configuration not stated) 5.02%
O=[N+]([O-])c1ccc(F)cc1Oc1nc(-c2cccnc2)nc2ccccc12 3.63%
CC(=O)c1ccc(-c2ccc(Cn3c(C)nc4cc(N)c(C)nc43)cc2)cc1 -0.35%
CCOC(=O)c1c(N)sc(C(C)=O)c1C 4.34%
O=C(c1ccc(Cl)cc1)N1N=C(c2ccccn2)CC1(O)C(F)(F)F (configuration not stated) -13%
COC(=O)c1ccc(C)c(NC(=O)C2CC(=O)N(C3CCCC(C)C3C)C2)c1 (configuration not stated) 4.61%
C/C(Cl)=C\Cn1c(Nc2cccc(C)c2)nc2c1c(=O)n(C)c(=O)n2C 3.4%
CC(=O)C1(C)N(O)C(C)(C)C(c2cccs2)=[N+]1[O-] (configuration not stated) 6.8%
Cc1ccc(CS(=O)(=O)CCC(=O)NCc2ccc(F)cc2)cc1 -0.6%

inhibition, active:
Cc1ccc(/C=C(\C#N)C(=O)Nc2cccc3ncccc23)o1 102%
CN1CCc2nc(SC(C(=O)O)c3ccccc3)c(C#N)c(-c3cccs3)c2C1 (configuration not stated) 31.4%
c1ccc(CSc2nnc(-c3ccco3)c(-c3ccco3)n2)cc1 33.4%
Cc1nn(C(=O)c2ccoc2C)c(N)c1-c1ccccc1 173%
C1=C(N2CCOCC2)/C(=C/c2nc3ccccc3[nH]2)CC1 88.2%
O=C(Cc1nc2ccccc2[nH]c1=O)c1ccc(Cl)cc1 34.1%
Cc1ccc(C(=O)N/N=C\c2cc(Br)c(Br)o2)cn1 39.1%
COc1ccc(CN(C)Cc2nc3cc(OC)c(OC)cc3c(=O)[nH]2)c(OC)c1 85.4%
O=C(C1=C(O)C(=O)N(c2ncccn2)C1c1cccs1)c1ccco1 (configuration not stated) 94.5%
CN1c2ccc(C=O)c3c(C=O)ccc(c23)N(C)C1(C)C 144%
O=C1c2ccccc2C(=O)c2c1cccc2N1CCN(CCO)CC1 60%
CC[C@]1(O)C[C@@H]2CN(CCc3c([nH]c4ccccc34)[C@@](C(=O)OC)(c3cc4c(cc3OC)N(C)[C@H]3[C@@](O)(C(=O)OC)[C@H](OC(C)=O)[C@]5(CC)C=CCN6CC[C@]43[C@@H]65)C2)C1 105%
Cc1nn(Cc2ccccc2)c(C)c1CNC(=O)c1ccc(F)c(S(=O)(=O)N2CCOCC2)c1 114%
CCCn1c(C2CCCN2c2nc(-c3ccc(C)cc3)cs2)nc2cc(Cl)c(N3CCCCC3)cc21 (configuration not stated) 76.7%
O=c1[nH]c(=S)[nH]c2[nH]c(=S)[nH]c12 44%
O=C(c1ccc(F)c(S(=O)(=O)N2CCOCC2)c1)N(CCc1ccccc1)Cc1ccccc1 31.7%
CSc1c(SCc2ccccc2)cnn(Cc2ccccc2)c1=O 145%
CCCn1c(O)c(CN2CCCC(C)C2)c(C)c(C#N)c1=O (configuration not stated) 53.4%
COc1ccc(-c2nc(CS(=O)CC(=O)NCc3ccccn3)c(C)o2)cc1 (configuration not stated) 95.6%
